Measurements from PubChem BioAssay AID602144 (Vanderbilt Specialized Chemistry Center, 2011).
Calls of active or inactive are those of the source. No stated cut-off is given here; in the data, active means remaining activity below about 50%; inactive means the rest.

Biological target: Phospholipase D1 (Homo sapiens) (UniProt Q13393)
Experiment: cellular phospholipase D1 activity inhibition – Calu-1 cells, single concentration (AID 602144);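 further: tested at 200 nM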
Details: cellular PLD1 activity, hits give low values

Chain of Phospholipase D1 (Homo sapiens) (Q13393 whole entry, looked up): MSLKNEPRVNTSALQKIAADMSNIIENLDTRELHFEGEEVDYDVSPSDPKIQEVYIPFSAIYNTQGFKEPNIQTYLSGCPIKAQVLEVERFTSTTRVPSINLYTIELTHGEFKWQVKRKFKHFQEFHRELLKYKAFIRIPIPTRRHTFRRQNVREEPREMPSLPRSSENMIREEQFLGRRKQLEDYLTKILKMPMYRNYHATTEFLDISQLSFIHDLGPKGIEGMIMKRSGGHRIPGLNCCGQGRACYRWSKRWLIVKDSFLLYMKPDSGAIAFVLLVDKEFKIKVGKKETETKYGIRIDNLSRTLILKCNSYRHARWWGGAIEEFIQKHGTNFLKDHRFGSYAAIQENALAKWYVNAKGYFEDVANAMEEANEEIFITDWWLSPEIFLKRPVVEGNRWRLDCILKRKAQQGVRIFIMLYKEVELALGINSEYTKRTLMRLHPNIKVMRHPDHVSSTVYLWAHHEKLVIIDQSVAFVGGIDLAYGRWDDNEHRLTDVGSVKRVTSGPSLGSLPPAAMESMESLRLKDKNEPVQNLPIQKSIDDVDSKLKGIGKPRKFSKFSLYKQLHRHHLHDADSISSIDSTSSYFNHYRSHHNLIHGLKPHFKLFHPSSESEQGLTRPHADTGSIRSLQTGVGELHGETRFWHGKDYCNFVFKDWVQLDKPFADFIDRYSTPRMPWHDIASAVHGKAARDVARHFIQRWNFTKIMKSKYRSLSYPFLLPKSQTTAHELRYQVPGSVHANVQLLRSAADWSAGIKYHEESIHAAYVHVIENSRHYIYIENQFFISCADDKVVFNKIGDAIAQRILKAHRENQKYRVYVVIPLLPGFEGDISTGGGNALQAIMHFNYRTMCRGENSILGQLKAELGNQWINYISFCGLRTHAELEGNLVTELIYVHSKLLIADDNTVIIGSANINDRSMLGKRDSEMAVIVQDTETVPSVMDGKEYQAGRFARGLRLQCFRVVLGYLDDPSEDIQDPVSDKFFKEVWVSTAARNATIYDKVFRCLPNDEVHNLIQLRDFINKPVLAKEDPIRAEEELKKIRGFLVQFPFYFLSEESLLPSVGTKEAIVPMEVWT
Chain of Phospholipase D1 (Homo sapiens) (Q13393 whole entry, looked up): as above

SMILES | remaining activity
O=C(CCCN1CCC(O)(c2ccc(Cl)cc2)CC1)c1ccc(F)cc1 | 80.1% (inactive)
C[C@@H](CN1CCC(n2c(=O)[nH]c3cc(-c4ccc(C(F)(F)F)cc4)ccc32)CC1)NC(=O)[C@H]1C[C@@H]1c1ccccc1 | 63.9% (inactive)
O=C(NCCN1CCC(c2nc3ccccc3[nH]2)CC1)c1ccc2ccccc2c1 | 101% (inactive)
O=c1[nH]c2ccccc2n1C1CCN(CCNS(=O)(=O)c2ccc(F)cc2)CC1 | 129% (inactive)
O=C(NCCN1CCC(n2c(=O)n(C(=O)c3ccc(Cl)cc3)c3ccccc32)CC1)c1ccc(Cl)cc1 | 27.8% (active)
O=C(NCCN1CCC(n2c(=O)[nH]c3cc(Cl)ccc32)CC1)c1ccc2ccccc2c1 | 10.3% (active)
Cc1ccc(S(=O)(=O)NCCN2CCC(n3c(=O)[nH]c4ccccc43)CC2)cc1 | 104% (inactive)
C[C@@H](CN1CCC(n2c(=O)[nH]c3ccccc32)CC1)NC(=O)Cc1cccs1 | 101% (inactive)
O=C(NCCN1CCC(n2c(=O)[nH]c3ccc(F)cc32)CC1)c1ccc(C(F)(F)F)cc1 | 19.1% (active)
O=C(NCCN1CCC(n2c(=O)[nH]c3ccccc32)CC1)NCc1cccc(F)c1 | 45.6% (active)
O=C(NCCN1CCC(n2c(=O)[nH]c3ccccc32)CC1)c1cscn1 | 16.7% (active)
COc1ccc(S(=O)(=O)NCCN2CCC(n3c(=O)[nH]c4ccccc43)CC2)cc1 | 140% (inactive)
O=c1[nH]c2ccccc2n1C1CCN(CCN2CCCC2)CC1 | 112% (inactive)
C[C@@H](CN1CCC(n2c(=O)[nH]c3ccccc32)CC1)NC(=O)c1ccc2ncccc2c1 | 29.2% (active)
O=C(NCCN1CCC2(CC1)CCN(c1ccccc1)C2=O)c1ccc2ccccc2c1 | 113% (inactive)
O=C(NCCN1CCC(C(=O)NCCCN2CCOCC2)CC1)c1ccc2ccccc2c1 | 68.3% (inactive)
O=C(NCCN1CCN(c2ccncc2)CC1)c1ccc(Cl)cc1 | 121% (inactive)
NC1(CN2CCC(n3c(=O)[nH]c4ccccc43)CC2)CCCC1 (tested in a mixture with another compound) | 86.8% (inactive)
C[C@@H](CN1CCC(n2c(=O)[nH]c3ccc(F)cc32)CC1)NC(=O)c1ccc(Cl)cc1 | 17.7% (active)
O=C(NCCN1CCC2(C=Cc3ccccc32)CC1)c1ccc2ccccc2c1 | 127% (inactive)

SMILES | remaining activity
O=C(NCCN1CCC(n2c(=O)[nH]c3ccccc32)CC1)c1ccccc1-c1ccccc1 | 92.1% (inactive)
NCCN1CCC(n2c(=O)[nH]c3cc(Cl)ccc32)CC1 (tested in a mixture with another compound) | 62.4% (inactive)
O=C(NCCN1CCC(n2c(=O)[nH]c3ccccc32)CC1)c1cnccn1 | 76.7% (inactive)
CS(=O)(=O)NCCN1CCC(n2c(=O)[nH]c3ccccc32)CC1 | 88% (inactive)
O=C(NCCN1CCN(c2ccncc2)CC1)c1ccc(F)cc1 | 126% (inactive)
C[C@@H](CN1CCC2(CC1)CCN(C)C2=O)NC(=O)c1ccc2ccccc2c1 | 122% (inactive)
C[C@@H](CN1CCC2(CC1)CN(S(C)(=O)=O)c1ccccc12)NC(=O)c1ccc2ccccc2c1 | 119% (inactive)
C[C@@H](CN1CCC(n2c(=O)[nH]c3cc(Br)ccc32)CC1)NC(=O)c1ccc(F)cc1 | 16.1% (active)
CN1CCC2(CCN(CCNC(=O)c3ccc4ccccc4c3)CC2)C1=O | 120% (inactive)
Cc1cccc(NC(=O)NCCN2CCC(n3c(=O)[nH]c4ccccc43)CC2)c1 | 67.6% (inactive)
O=C(NCCN1CCC(n2c(=O)[nH]c3ccccc32)CC1)N1c2ccccc2C=Cc2ccccc21 | 92.3% (inactive)
C[C@@H](CN1CCC(n2nnc3cc(C(F)(F)F)ccc32)CC1)NC(=O)c1cnc2ccccc2c1 | 101% (inactive)
O=C(NCCN1CCC(n2c(=O)[nH]c3cc(Cl)ccc32)CC1)c1ccc(Cl)cc1 | 7.16% (active)
C[C@@H](CN1CCC2(CC1)CCN(C)C2=O)NC(=O)c1cnc2ccccc2c1 | 127% (inactive)
C[C@@H](CN1CCC(n2c(=O)[nH]c3ccccc32)CC1)NC(=O)c1ccco1 | 41.7% (active)
O=C(NCCN1CCC(n2c(=O)[nH]c3ccccc32)CC1)NC(c1ccccc1)c1ccccc1 | 146% (inactive)
C[C@H](CN1CCC(n2c(=O)[nH]c3cc(Cl)ccc32)CC1)NC(=O)c1cc2ccccc2[nH]1 | 0.888% (active)
O=C(NCCN1CCC(n2c(=O)[nH]c3ccccc32)CC1)c1cnc2ccccc2n1 | 83.7% (inactive)
O=C1Cc2cc(CCN3CCN(c4nsc5ccccc45)CC3)c(Cl)cc2N1 | 75.1% (inactive)
C[C@@H](CN1CCC(n2c(=O)[nH]c3cc(-c4cccnc4)ccc32)CC1)NC(=O)[C@H]1C[C@@H]1c1ccccc1 | 53.2% (inactive)
